This is an account of results in PubChem BioAssay (EPA / NIEHS).

Experiment [1] is described as follows: BSK_BT_PBMCCytotoxicity: PBMC Cytotoxicity Assessment in the BioMAP Diversity Plus: BT Assay (AID 2284225).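 Further: PBMC viability measured by Alamar Blue dye reduction fluorescence.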 To be noted: primary human B cells with PBMC. An outline of the steps: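 PBMC (75,000/well) pretreated with compound 1 h, then activated with SEB and TSST-1 (20 ng/mL each final), incubated 90 h; Alamar Blue added 6 h, fluorescence read at 546/580 nm. Fitted relative to DMSO.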

Read-out in experiment [2]: Secreted IgG (sIgG), gene 3500
The experiment in a line: BSK_BT_sIgG: BioMAP Diversity Plus: BT Assay for Secreted IgG (sIgG) Biomarker Activity (AID 2284226). To be noted: primary human B cells with PBMC. An outline of the steps: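 Read-out: ELISA for secreted IgG after 24 h of chemical exposure in a B cell plus PBMC co-culture. Values reflect upward-direction fitting against DMSO negative controls.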

A short description of experiment [3]: BSK_BT_Bcell_Proliferation: Viability Assessment in the BioMAP Diversity Plus: BT Assay for B cell Proliferation (AID 2284227). To be noted: primary human B cells with PBMC. An outline of the steps: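 SRB-based protein staining (0.1% SRB after 10% TCA fixation, 560 nm) quantifies proliferation in human B cells co-cultured with PBMC, 72 h post-dosing, with signal gain scored relative to DMSO negative control.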

Read-out in experiment [4]: Interleukin 6 (IL6), IL6 (gene 3569)
The experiment in a line: BSK_BT_xIL6: BioMAP Diversity Plus: BT Assay for Interleukin 6 (IL6) Biomarker Activity (AID 2284228). Conditions: primary human B cells with PBMC. An outline of the steps: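 Readout: secreted IL-6 via Luminex xMAP multiplex, 24 h post-dosing. System: primary human B cells co-cultured with PBMC. Signal change scored relative to DMSO vehicle, positive fitting direction.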

Read-out in experiment [5]: Interleukin 17A (IL17A), IL17A (gene 3605)
The experiment in a line: BSK_BT_xIL17A: BioMAP Diversity Plus: BT Assay for Interleukin 17A (IL17A) Biomarker Activity (AID 2284229). Conditions: primary human B cells with PBMC. An outline of the steps: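 Luminex xMAP readout of secreted IL-17A; human B cell + PBMC co-culture; 24 h post-dose; positive-direction fit vs DMSO negative control.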

A short description of experiment [6]: CCTE_Shafer_MEA_dev_mutual_information_norm: CCTE's Neural Network Formation Assay for Mutual Information Normalization, Shafer Lab (AID 2284091). An outline of the steps: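 Developing rat cortical networks on 16-electrode MEA wells are treated throughout formation (DIV 0–12). Shared electrode information is recorded four times, converted to area-under-curve, and fitted for decreases against DMSO vehicle.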

Experiment [7] in a line: CCTE_Shafer_MEA_dev_correlation_coefficient_mean: CCTE's Neural Network Formation Assay for Mean Correlation Coefficient, Shafer Lab (AID 2284093). An outline of the steps:
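Read-out: well-mean correlation coefficient of spike trains between electrode pairs, collapsed over four recording days as trapezoidal area-under-the-curve. Developing rat cortical neuron networks grown on MEAs received test chemical continuously from plating.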

Experiment [8] in a line: CCTE_Shafer_MEA_dev_AB: CCTE's Alamar Blue Assay for Cytotoxicity in the Neural Network Formation Assay, Shafer Lab (AID 2284083; active means hit-call score of the fitted dose curve at least 0.9, where 1 is the maximum;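 further: resazurin reduction fluorescence as viability of cultured neurons; twelve days of exposure from plating with re-dosing on DIV 5 and 9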). The procedure, abridged:
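Fluorescent resazurin reduction serves as the viability read-out, with DMSO as negative control and baseline. Cells were primary rat cortical neurons grown on MEA plates and dosed from day 0 to day 12, treatment renewed on DIV 5 and 9.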

A short description of experiment [9]: CCTE_Mundy_HCI_hNP1_Pro_ResponderAvgInten: CCTE's Proliferation Assay in human neuroprogenitor cells, Mundy Lab (AID 2284224; active means hit-call score of the fitted dose curve at least 0.9, where 1 is the maximum;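 further: human neural progenitor cells hNP1 derived from WA09 embryonic stem cells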). An outline of the steps:
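Proliferation was scored as BrdU labelling intensity in human neural progenitors derived from WA09 embryonic cells, measured 26.25 hours after chemical dosing. Activity was fitted relative to DMSO.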

Molecules are shown by their SMILES. “And” between values parts separate entries of the source, which are not always exact repeats. Identical values can stand only once. Inconclusive results are not listed. Some structures have more than one record in an assay (separate samples or runs), and their calls can disagree. The source made the active and inactive calls. How the source made its calls, unless noted: active means hit-call score of the fitted dose curve at least 0.9, where 1 is the maximum; inactive means score below 0.9.

With `O=C(c1ccccc1)c1ccc(O)cc1O`, the outcome in [1], in experiment [2], in [3], in experiment [4] and in experiment [5] was inactive.
Consider `NC(=O)C(F)(F)C(F)(F)C(F)(F)C(F)(F)C(N)=O`, for which the compound was called inactive in experiment [6], in experiment [7], in experiment [1], in experiment [2], in experiment [3] and in experiment [4]. Moreover, in experiment [5], the outcome was inactive.
Turning to `C=CC(=O)OCC(F)(F)C(F)(F)C(F)(F)C(F)(F)C(F)(F)C(F)(F)C(F)(F)C(F)F`, the AC50 in [1] was 32.5 µM (active) and 22.7 µM (active); in experiment [2], 46.2 µM (active); in experiment [3], 44.8 µM (active) and 30 µM (active); in experiment [4], 33.7 µM (active) and 14.4 µM (active); in experiment [5], 30 µM (active) and 27.2 µM (active). In [2], the outcome was inactive.
For `CCN(CCO)S(=O)(=O)C(F)(F)C(F)(F)C(F)(F)C(F)(F)C(F)(F)C(F)(F)C(F)(F)C(F)(F)F`, the call in experiment [8], in experiment [6], in experiment [7], in experiment [9] and in experiment [1] was inactive. In addition, the AC50 in experiment [2] was 16.6 µM (active); in experiment [3] it was 46.4 µM (active) and 30 µM (active); in experiment [4], 41.8 µM (active) and 46.8 µM (active); in experiment [5], 20.2 µM (active) and 21.2 µM (active).
Turning to `O=C(O)CCC(F)(F)C(F)(F)C(F)(F)F`, the result in experiment [1], in [2], in [3], in experiment [4] and in experiment [5] was inactive.
Take `O=C(Cl)C(F)(F)C(F)(F)C(F)(F)C(F)(F)C(F)(F)C(F)(F)F`: the outcome in [2], in experiment [3], in [4] and in experiment [5] was inactive.
Consider `CCN(CC)c1ccc(N=Nc2ccccc2)cc1`, for which the result in experiment [1] was inactive. For the same compound, the AC50 is 18 µM (active) in experiment [2], 30.3 µM (active) in [3], 20 µM (active) in [4] and 20 µM (active) in experiment [5].
Consider `C[C@]12CC[C@H]3C(=CCc4cc(O)ccc43)[C@@H]1CCC2=O`, for which the AC50 in [2] is 29.1 µM (active); in experiment [3], 26.1 µM (active). Further, the result in experiment [4] and in [5] was inactive.
As to `Cc1cc(O)c(C(C)(C)C)cc1C(C)(C)C`, the AC50 in experiment [2] was 12.9 µM (active); in experiment [3], 26.1 µM (active); in [4] it was 17.2 µM (active); in [5], 20 µM (active).
For the compound `COC(F)(C(F)F)C(F)(F)F` (stereo unspecified), the outcome in experiment [2], in experiment [3], in experiment [4] and in [5] was inactive.
As for `Cc1cnccn1`, the AC50 in experiment [2] is 5.22 µM (active). For the same compound, the outcome in [3], in [4] and in experiment [5] was inactive.
For `O=C1C=CC(=O)N1c1ccc(Cc2ccc(N3C(=O)C=CC3=O)cc2)cc1`, the AC50 is 2.18 µM (active) in experiment [2], 3.64 µM (active) in experiment [3], 3.09 µM (active) in experiment [4] and 1.99 µM (active) in [5].
Regarding `O=S(=O)(OCC(F)(F)F)C(F)(F)C(F)(F)C(F)(F)C(F)(F)F`, the outcome in [2], in [3], in experiment [4] and in experiment [5] was inactive.
As for `NCC(F)(F)C(F)(F)C(F)(F)C(F)(F)C(F)(F)C(F)(F)C(F)(F)C(F)(F)F`, the result in experiment [2], in [3], in experiment [4] and in [5] was inactive.
For the compound `NCC(F)(F)C(F)(F)C(F)(F)C(F)(F)C(F)(F)C(F)(F)F`, the outcome in [2], in [3], in [4] and in experiment [5] was inactive.
On to `O=C(F)C1(F)C(F)(F)C(F)(F)C(F)(F)C(F)(F)C1(F)F`, for which the result in experiment [2], in experiment [3], in experiment [4] and in experiment [5] was inactive.
In the case of `Cc1cc(C)c(O)c(C(C)(C)C)c1`, the outcome in experiment [2], in experiment [3], in experiment [4] and in [5] was inactive.
As for `Cc1ccc(S(=O)(=O)C(I)I)cc1`, the AC50 in experiment [1] was 4.06 µM (active); in [2] it was 2.03 µM (active); in experiment [3], 2.97 µM (active); in [4], 2.82 µM (active); in [5], 2.36 µM (active).
Regarding `O=C(O)C(F)(F)C(F)(F)C(F)(F)C(F)(F)C(F)(F)C(F)(F)C(F)F`, the outcome in experiment [2], in experiment [3], in experiment [4] and in experiment [5] was inactive. In experiment [3], the AC50 was 21.8 µM (active).
Regarding `CCN(CC)c1ccc(C=O)cc1`, the outcome in experiment [2], in [3], in experiment [4] and in experiment [5] was inactive.
With `C=C(C)C(=O)OCC(F)(F)C(F)(F)C(F)(F)C(F)F`, the outcome in [1], in experiment [2], in experiment [3], in experiment [4] and in experiment [5] was inactive.
For `O=C1c2c(O)ccc(Nc3ccc(CCO)cc3)c2C(=O)c2c([N+](=O)[O-])ccc(O)c21`, the figures for the AC50 in experiment [2] and in [3] were 29.9 µM (active) and 15.5 µM (active), respectively. Also, the result in experiment [4] and in experiment [5] was inactive.
Turning to `O=C(O)CCC(F)(F)C(F)(F)C(F)(F)C(F)(F)C(F)(F)C(F)(F)C(F)(F)F`, the result in experiment [1], in experiment [3], in experiment [4] and in experiment [5] was inactive. For the same compound, the AC50 in experiment [2] is 3.33 µM (active) and 5.61 µM (active).
For `O=S(=O)(Cl)C(F)(F)C(F)(F)C(F)(F)C(F)(F)C(F)(F)C(F)(F)C(F)(F)C(F)(F)F`, the outcome in [2], in experiment [3], in experiment [4] and in experiment [5] was inactive.
As to `FC(F)(F)C(F)(F)C(F)(F)C(F)(F)C(F)(F)C(F)(F)CC[Si](Cl)(Cl)Cl`, the outcome in [2], in experiment [3], in [4] and in [5] was inactive.
For `C[Si](Cl)(Cl)CCC(F)(F)C(F)(F)C(F)(F)C(F)(F)C(F)(F)C(F)(F)F`, the outcome in experiment [2], in [3], in experiment [4] and in [5] was inactive.
`CCOC(C=C(C)CCC=C(C)C)OCC`: the result in experiment [1], in experiment [2], in experiment [3], in experiment [4] and in [5] was inactive.
On to `OCC(O)CC(F)(F)C(F)(F)C(F)(F)C(F)(F)C(F)(F)C(F)(F)C(F)(F)C(F)(F)F` (stereo unspecified), for which the result in experiment [2], in experiment [3], in experiment [4] and in experiment [5] was inactive.
Turning to `O=C(O)C(F)(F)OC(F)(F)C(F)(F)OC(F)(F)C(F)(F)OC(F)(F)F`, the result in [2], in [3], in experiment [4] and in [5] was inactive.
`O=C=NCc1cccc(CN=C=O)c1`: the result in experiment [2], in experiment [3], in [4] and in experiment [5] was inactive.
As to `FC(F)(F)C(F)(F)C(F)(F)CC1CO1` (stereo unspecified), the result in experiment [2], in experiment [3], in experiment [4] and in experiment [5] was inactive.
Consider `Brc1nc2ccccc2s1`, for which the result in experiment [2], in [3] and in experiment [5] was inactive. Also, the AC50 in experiment [4] was 0.338 µM (active).
`CCOC(=O)CC(=O)C(F)(F)C(F)(F)F`: the outcome in [2], in experiment [3], in experiment [4] and in experiment [5] was inactive.
For the compound `Nc1cc([N+](=O)[O-])cc(Cl)c1O`, the result in [2], in [3], in experiment [4] and in experiment [5] was inactive.
On to `CCN(CC)c1ccc2c(c1)Oc1cc(N(CC)CC)ccc1C21OC(=O)c2ccccc21`, for which the half-maximal activity concentration (AC50) in [2] was 6.43 µM (active); in [3], 6.1 µM (active); in [4], 10 µM (active). For the same compound, the outcome in experiment [5] was inactive.
As for `CC(C)CCCC(C)CCO` (stereo unspecified), the outcome in experiment [2], in [3], in [4] and in experiment [5] was inactive.
Turning to `NS(=O)(=O)C(F)(F)C(F)(F)C(F)(F)C(F)(F)C(F)(F)C(F)(F)F`, the result in [2], in [3], in experiment [4] and in [5] was inactive.

In general, AC50 refers to the concentration at which the activity in the assay is half-maximal.
